NS1 inh: inhibitors of influenza NS1 protein function | Potency, µM (doses to about 46.1 µM), for the others: at the highest dose activity, positive = more growth | 0.4% of 270,000 active; calls by dose curve; note: actives are rising curves; nearly all actives have a fitted effect of over 50% in size
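In this qHTS, NS1 from influenza A is expressed in budding yeast, where it slows growth. Cells are switched from glucose to 2% galactose medium (pH 6.0, -URA), treated with compound, and growth recovery is read at OD600.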
Pf growth 96h: inhibits malaria parasite growth, 96 h | P. falciparum luciferase reporter growth, 96 h | Potency, µM (doses to about 28.7 µM), for the others: top-dose activity change, negative = inhibition, most hits filed as inhibitors | 6.9% of 320,000 active; note: % is set by controls: 0 for no effect and ±100 for the full control effect
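Readout is luminescence from an integrated firefly luciferase in P. falciparum. Red cells, 2% hematocrit and 0.05% parasitemia final, were cultured with compound through two parasite generations (96 hours) at 37 C, 5% CO2.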
Pf growth 48h: inhibits P. falciparum growth in the first generation, 48 h. 5.9% of 310,000 active. P. falciparum luciferase growth in erythrocytes, 48 h. Potency, µM (doses to about 28.7 µM), inactives show at the top dose activity change, negative = inhibition, hits mostly inhibitors. AID 504832; note: % is set by controls: 0 for no effect and ±100 for the full control effect
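Here the parasites carry a stable luciferase gene and grow inside erythrocytes in Albumax-based RPMI medium with compound for one erythrocytic cycle. Activity is scored as loss of luminescent signal.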
SARS PLP yeast: SARS-CoV PLP inhibition in yeast; 0.19% of 330,000 active; AID 485353; S. cerevisiae expressing SARS-CoV PLpro, growth rescue; Potency, µM (series often up to 32.9 µM), without a hit: at the highest dose activity, positive = growth rescue, actives largely listed as activators; calls by dose curve; note: 0% is about no effect; nearly all actives have a fitted effect of over 55% in size
* = called active by the depositor; ? = inconclusive; nt = no result shown. A selection: hits, their analogues and other compounds. The true share with any hit is near 10%. Unless noted, calls come from the whole dose curve; as a rule, active = well fitted inhibition curve with a large enough effect; inconclusive = small, poorly fitted or top-dose-only effect, or another doubt; inactive = no such curve, though single readings can be large or run the other way. Potency is the fitted concentration of half-maximal effect.

SMILES	NS1 inh	Pf growth 96h	Pf growth 48h	SARS PLP yeast
O=C(COc1ccc(F)cc1Cl)Nc1ccc(N2CCOCC2)cc1N1CCOCC1	nt	?	9.3µM*	-5%
COc1ccc2c(c1)CCc1sc(NC(=O)c3ccco3)nc1-2	-3%	?	nt	-28%
CCOC(=O)C1=C(C)N=c2s/c(=C\c3cccn3C)c(=O)n2C1c1cccc(OC)c1OC (stereo not drawn)	-42%	?	2.1µM*	-1%
CC1CN(C(=O)c2ccc(CNS(=O)(=O)c3cccc(Cl)c3)cc2)CC(C)O1 (stereo not drawn)	-5%	13%	-7%	3%
CCCc1cc(=O)oc2cc(OCc3ccc(C(=O)O)cc3)ccc12	-57%	?	26%	2%
COc1cccc(N(C(=O)CNC(=O)c2ccco2)C(C(=O)NC2CCCCC2)c2ccncc2)c1 (stereo not drawn)	-8%	9.3µM*	-5%	-13%
O=C(Nc1ccc(Cl)c(C(F)(F)F)c1)N1CCCC(O)C1 (stereo not drawn)	-3%	0.66µM*	22%	-6%
Cc1c(C(=O)O)c(-c2ccccc2)nn1-c1ccccc1	11%	2.9µM*	1%	2%
Cc1csc(C)[n+]1CC(=O)c1ccccc1	12%	6.6µM*	?	2%
Cn1c(=O)cc(Nc2ccccc2)c2c(=O)n(-c3ccccc3)c(=O)n(-c3ccccc3)c21	4%	4.7µM*	6.6µM*	0%
CC1CCC2(CC1)NC(=O)N(CC(=O)c1ccc(Cl)s1)C2=O (stereo not drawn)	21%	0%	-6%	nt
Cc1nc(N2CCOCC2)[nH]c(=O)c1CCC(C)C	-1%	nt	8%	0%
COc1ccc(Cn2c(C)nc3oc4cc(OC)ccc4c(=O)c3c2=O)cc1	2%	?	?	4%
COc1ccc(NC(=O)CN2C(=O)NC(C)(c3ccccc3)C2=O)cc1Cl (stereo not drawn)	6%	-14%	21%	0%
CC(=O)Nc1ccc(C(=O)COC(=O)c2cc(C)oc2C)c(F)c1	nt	nt	nt	-20%
Cc1ccc(/C=N/n2c(C3CCCCC3)n[nH]c2=S)s1	12%	2.1µM*	?	-2%
C=CCNC(=O)C1CCN(c2ccc(S(=O)(=O)N3CCOCC3)cc2Cl)CC1	3%	261%	9.3µM*	1%
COCCN(CCOC)S(=O)(=O)c1ccc(NC(=O)c2cnccn2)cc1	26%	9%	8.3µM*	11%
Cc1nc(SCC(=O)Nc2ccc(CN3CCCC3)cc2)c2c(C)c(C)sc2n1	nt	13µM*	9.3µM*	6%
Cc1ccc(NC(=O)CN2CCN(C(=O)c3ccco3)CC2)cc1	-12%	-9%	8%	1%
CCC(=O)Nc1ccc(C(=O)N/N=C/c2ccc([N+](=O)[O-])cc2)cc1	3%	?	-5%	-7%
COc1cc(C(c2nnnn2C(C)(C)C)N2CCN(c3nc4ccccc4s3)CC2)ccc1O (stereo not drawn)	-35%	2%	-13%	0%
CCOC(=O)c1c(-c2ccccc2)oc2ccc(O)c(CN3CCN(C)CC3)c12	-5%	3.3µM*	3.7µM*	-2%
OC(c1ccccc1)(C1CCCCC1)C(CN1CCOCC1)c1ccccc1 (stereo not drawn)	-10%	2%	2.9µM*	-4%
CCOC(=O)c1nn(-c2ccc(F)cc2)c(=O)cc1OCC(=O)Nc1ccc(OCC)cc1	nt	21%	32%	-1%
SMILES	NS1 inh	Pf growth 96h	Pf growth 48h	SARS PLP yeast
COC(=O)[C@@]1(Cc2ccc(F)cc2)[C@H]2c3cc(C(=O)N(C)C)n(Cc4nc5ccccc5[nH]4)c3C[C@H]2CN1C(=O)c1ccccc1	28%	3.7µM*	1.5µM*	14%
Cc1nc(-c2ccccc2)sc1-c1nc(-c2ccncc2)ncc1S(=O)(=O)c1ccccc1	9%	1.7µM*	?	5%
CCn1ccnc1CN1CCN(CCC(C)C)C(CCO)C1 (stereo not drawn)	2%	12µM*	4%	0%
CCN(Cc1ccccc1)C(=O)Cn1cc(S(=O)(=O)NC)c(S(=O)(=O)NC)c1	5%	7%	22%	0%
COc1cccc(-c2c(-c3cc(OC)cc(OC)c3)n(C)c3ccc(-c4ccc5cc[nH]c5c4)cc23)c1	nt	nt	nt	0%
O=C(CN1CCN(Cc2ccccc2)CC1)NNC(=O)c1ccccc1	nt	?	-10%	0%
Cc1ccc(NS(=O)(=O)c2c(C)nc3sccn3c2=O)cc1	-10%	0%	-4%	1%
O=C1CCN(S(=O)(=O)c2ccc(Cl)cc2)CCN1	2%	1%	11%	0%
COc1ccc(CNC(=O)CCNS(=O)(=O)c2cc(Br)cnc2N)cc1	-6%	15%	9%	3%
COCCn1nnnc1C(c1cc2c(C)cc(C)cc2[nH]c1=O)N1CCCCCC1 (stereo not drawn)	6%	7%	12µM*	-4%
Cc1ccc(CC(=O)Nc2nnc(-c3ccc(F)cc3)o2)c(C)c1	-4%	-3%	7%	0%
CCNC(=O)/C(C#N)=C/c1c(N2CCN(Cc3ccc4c(c3)OCO4)CC2)nc2c(C)cccn2c1=O	-11%	3.7µM*	7.4µM*	-8%
CCOc1ccc2nc(NC(=O)c3ccc(OCC4CCCO4)cc3)sc2c1 (stereo not drawn)	1%	?	8.3µM*	12%
COc1ccc(NC(=O)CSc2nnc(NC(=O)c3ccccc3C(=O)O)s2)cc1	-5%	?	?	0%
Cc1nn(Cc2c(Cl)cccc2Cl)c(C)c1NC(=O)c1cc(C(C)C)on1	-12%	9.3µM*	nt	18%
CCOC(=O)C1CCN(C(=O)C2CCCN2S(=O)(=O)c2ccc(Cl)cc2)CC1 (stereo not drawn)	3%	10µM*	0%	-3%
C=CCN(c1ccccc1C(=O)O)S(=O)(=O)c1ccc(NC(=O)OC)cc1	?	48%	2.3µM*	1%
CC(C)(C)c1ccc(C(=O)N/C(=C\c2cccs2)C(=O)NCc2ccco2)cc1	-60%	8.3µM*	?	-6%
COc1ccc(NC(=S)NC(=O)c2cncc(Br)c2)c(OC)c1	4%	24%	38%	-2%
CCOc1ncccc1C(=O)Nc1cc2c(cc1Br)OCCO2	nt	nt	nt	1%
Cc1ccc(-n2c(-c3ccccc3)n[nH]c2=S)cc1	-4%	-19%	27%	-6%
COc1cc(Nc2ncnc(N)n2)cc(OC)c1	7%	11%	16%	0%
Cc1ccc(Oc2ccc(NC(=O)Cn3ccsc3=N)cc2)cc1	-2%	nt	10µM*	-7%
O=C(O)c1cc(N=Nc2c(O)ccc3ccccc23)cc(C(=O)O)c1	5%	?	?	0%
